# Values without a mark were called inactive. Records with an inconclusive call do not appear. Active and inactive are the calls of the source. Unless noted, calls follow the shape of the dose curve; as a rule, active = well fitted curve in the direction sought with a large enough effect; inconclusive = small, poorly fitted or top-dose-only effect, or another doubt; inactive = no such curve, though single readings can be large; an effect the other way counts as inactive or inconclusive.
# Legend:
# [1] = biological target: Glucocorticoid receptor (Homo sapiens) (UniProt P04150); assay: qHTS assay for small molecule agonists of glucocorticoid receptor signaling (AID 588532; active = well fitted curve in the direction sought with a large enough effect in the signal ratio, with a control signal flat; the % refers to the signal ratio;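 also: 100% = dexamethasone at 0.1 µM and 0% = DMSO only wells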); settings: HeLa MMTV-bla, beta-lactamase ratio, agonist, 18 h; hits give high values; percent of dexamethasone control, DMSO zero
# Method in brief: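 Stimulation of a glucocorticoid response element-driven beta-lactamase gene was measured in HeLa cells. Responses were scaled between DMSO basal and 0.1 uM dexamethasone, then fitted for half-maximal stimulation.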
# [2] = biological target: Glucocorticoid receptor (Homo sapiens) (UniProt P04150); assay: qHTS assay for small molecule antagonists of glucocorticoid receptor signaling (AID 588533; active = well fitted inhibition curve with a large enough effect in the signal ratio, with a control signal flat, not every such curve was filed as active; the % refers to the signal ratio;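 also: cells stimulated with 2 nM dexamethasone as agonist; potency is read from the fitted curve at half-maximal effect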); settings: HeLa MMTV-bla, GRE beta-lactamase ratio, antagonist mode, 18 h; series mostly up to 76.8 µM
# Method in brief: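 Antagonist-mode qHTS: compound titrations added to GRE-bla HeLa cells, then dexamethasone 2 nM final; 18 h, 37 C. CCF4 FRET fluorescence normalized to dexamethasone and DMSO; IC50 from Hill fit.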
# [3] = biological target: Thyroid hormone receptor beta (Homo sapiens) (UniProt P10828); assay: qHTS assay for small molecule agonists of thyroid hormone receptor beta signaling (AID 588545; calls by dose curve); settings: TR-UAS-bla GripTite HEK 293, beta-lactamase ratio, agonist mode, 18 h; series mostly up to 76.7 µM
# Method in brief: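 HEK 293 TR-UAS-bla; agonist mode; 18 hrs, 37 C; CCF4, ex 405/em 460 and 530 nm; norm. T3 10 nM = 100%, DMSO = 0%; Hill fit → EC50, efficacy.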
# [4] = qHTS assay for small molecule agonists of the antioxidant response element (ARE) signaling pathway (AID 651741; active = well fitted activation curve with a large enough effect in the signal ratio; the % refers to the signal ratio; also: potency is read from the fitted curve at half-maximal effect); settings: HepG2 ARE-bla reporter, beta-lactamase FRET ratio, 16 h; series mostly up to 96 µM
# Method in brief: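 Compounds in DMSO are pinned onto HepG2 ARE-bla cells (2,000/well) that were preincubated 5 h; plates stay 16 h at 37 C, then beta-lactamase activity is detected with LiveBLAzer B/G substrate by fluorescence.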
# [5] = qHTS assay for small molecule activators of the p53 signaling pathway (AID 651743; active = well fitted activation curve with a large enough effect in the signal ratio, not every such curve was filed as active; the % refers to the signal ratio; also: % of control where 0% means no effect); settings: HCT-116 p53RE-bla, beta-lactamase FRET ratio, 16 h; activation: hits give high values
# Method in brief: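 Cell-based beta-lactamase reporter (p53 response elements, HCT-116 background). After a 5-hour preincubation, cells received compound for 16 hours at 37 C; substrate development ran 2 hours at room temperature.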
# [6] = qHTS assay for environmental chemicals that activate the Aryl hydrocarbon Receptor (AhR) signaling pathway (AID 651777); settings: 1A2-DRE human hepatoma cells, luciferase, 24 h; activation: hits give high values; also: nearly all actives have a fitted effect of over 15% in size; also: potency is read from the fitted curve at half-maximal effect; as to activation: % of control where 0% means no effect
# Method in brief: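 Measured luciferase activity, read 30 min after One-Glo addition at room temperature, from human hepatoma cells bearing a dioxin response element–CYP1A2 promoter reporter and exposed to compound for 24 hr at 37 C.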
# [7] = biological target: Peroxisome proliferator-activated receptor alpha (Homo sapiens) (UniProt Q07869); assay: qHTS assay for small molecule agonists of the peroxisome proliferator-activated receptor alpha (PPARalpha) signaling pathway (AID 651778); settings: PathHunter PPARalpha complementation, chemiluminescence, 6 h; max response: hits give high values; also: % of control where 0% means no effect
# Method in brief: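 Cells plated at 2,000/well and held overnight at 37 C, 5% CO2, then compound added by pin tool for 6 hr; after PathHunter detection reagent and 60 min at room temperature, chemiluminescence from enzyme complementation was read.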
# [8] = qHTS assay for cell viability of the p53RE-bla HCT-116 cell line (AID 743292); settings: p53RE-bla HCT-116 viability, ATP luminescence, 16 h; series mostly up to 95 µM; also: potency is read from the fitted curve at half-maximal effect; nearly all actives have a fitted effect of over 55% in size
# Method in brief: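 Intracellular ATP of p53RE-bla HCT-116 cells measured by luciferase luminescence following 16 h compound incubation at 37 C; DMSO-only wells served as vehicle controls.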
# [9] = biological target: Nuclear receptor subfamily 1 group I member 2 (Rattus norvegicus) (UniProt Q9R1A7); assay: qHTS assay for small molecule activators of the rat pregnane X receptor (rPXR) signaling pathway (AID 651751; call rule not given here; also: 0% is about no effect); settings: rPXR reporter cells, luciferase (One-Glo), 24 h
# [10] = qHTS assay for small molecule agonists of the antioxidant response element (ARE) signaling pathway measured by Nrf2-dependant transcriptional activity (AID 720636; active = well fitted curve in the direction sought with a large enough effect in the repeat runs; an effect the other way counts as inactive or inconclusive;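 also: HepG2 cells with an ARE-driven luciferase reporter; % of control where 0% means no effect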); settings: ARE-luc HepG2, Nrf2 luciferase reporter, 16 h; series mostly up to 92.4 µM
# Method in brief: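 In HepG2 cells engineered with an Nrf2-responsive luciferase gene, ARE induction was quantified as luminescence after 16 hr compound treatment at 37 C.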
# [11] = qHTS assay for small molecule agonists of the antioxidant response element (ARE) signaling pathway measured by Nrf2-dependant transcriptional activity - cell viability counter screen (AID 720653; active = well fitted curve in the direction sought with a large enough effect in the repeat runs; an effect the other way counts as inactive or inconclusive; also: potency is read from the fitted curve at half-maximal effect; as to max response: % is scaled to controls: 0 for no effect and ±100 for the full control effect); settings: ARE-bla HepG2 viability, CellTiter-Glo ATP luminescence, 16 h; max response: hits give low values
# Method in brief: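 ARE-bla HepG2 cells (2,000/well) rested 5 hrs at 37C/5% CO2, then exposed to compounds in DMSO for 16 hrs. Viability was read in the same wells as intracellular ATP by luminescence, 30 min at room temperature after reagent addition.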
# [12] = qHTS assay for cell viability of HEK293 cells (AID 743288); settings: ATP luminescence (CellTiter-Glo), 18 h; max response: hits give low values; also: nearly all actives have a fitted effect of over 50% in size; also: potency is read from the fitted curve at half-maximal effect; as to max response: % is scaled to controls: 0 for no effect and ±100 for the full control effect
# Method in brief: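 HEK293 parental, 2,000 cells/well; ≥5 h pre-incubation 37 C; pintool compound addition; 18 h, 37 C; CellTiter-Glo 30 min RT; luminescence read.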
# [13] = biological target: Vitamin D3 receptor (Homo sapiens) (UniProt P11473); assay: qHTS assay for small molecule agonists of vitamin D receptor signaling (AID 588543; calls by dose curve;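 also: 0% = DMSO basal and 100% = reference agonist control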); settings: HEK293T VDR-UAS-bla, beta-lactamase ratio, 16 h; series mostly up to 76.8 µM
# Method in brief: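 Reporter cells (HEK293T, VDR-UAS-bla) were seeded in medium with 2% charcoal-stripped serum and incubated 5 h, then compounds in concentration series were added for 16 h at 37 °C. Stimulation was scaled between DMSO basal and 50 nM 1α,25-dihydroxyvitamin D3.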
# Sequence of Glucocorticoid receptor (Homo sapiens) (P04150 whole entry, looked up): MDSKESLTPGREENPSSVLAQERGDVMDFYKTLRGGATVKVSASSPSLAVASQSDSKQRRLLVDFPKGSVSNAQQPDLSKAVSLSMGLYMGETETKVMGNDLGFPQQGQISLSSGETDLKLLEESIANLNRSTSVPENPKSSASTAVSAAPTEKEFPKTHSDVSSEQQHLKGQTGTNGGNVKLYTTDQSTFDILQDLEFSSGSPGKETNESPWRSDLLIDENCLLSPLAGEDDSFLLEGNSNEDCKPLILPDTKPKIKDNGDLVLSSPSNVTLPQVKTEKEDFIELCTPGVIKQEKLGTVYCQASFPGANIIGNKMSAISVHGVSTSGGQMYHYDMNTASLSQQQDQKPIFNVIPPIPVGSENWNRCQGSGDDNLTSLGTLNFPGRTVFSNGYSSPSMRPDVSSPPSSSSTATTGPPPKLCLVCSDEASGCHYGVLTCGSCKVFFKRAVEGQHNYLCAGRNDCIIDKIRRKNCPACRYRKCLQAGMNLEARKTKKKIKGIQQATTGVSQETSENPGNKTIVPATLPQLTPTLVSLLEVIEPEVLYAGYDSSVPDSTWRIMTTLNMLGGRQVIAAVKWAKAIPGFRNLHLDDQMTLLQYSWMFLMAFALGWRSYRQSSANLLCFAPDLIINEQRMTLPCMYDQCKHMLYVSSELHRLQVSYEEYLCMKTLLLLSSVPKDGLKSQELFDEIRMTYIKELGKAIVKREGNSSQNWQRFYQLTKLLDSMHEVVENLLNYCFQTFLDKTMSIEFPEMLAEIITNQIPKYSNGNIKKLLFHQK
# Sequence of Peroxisome proliferator-activated receptor alpha (Homo sapiens) (Q07869 whole entry, looked up): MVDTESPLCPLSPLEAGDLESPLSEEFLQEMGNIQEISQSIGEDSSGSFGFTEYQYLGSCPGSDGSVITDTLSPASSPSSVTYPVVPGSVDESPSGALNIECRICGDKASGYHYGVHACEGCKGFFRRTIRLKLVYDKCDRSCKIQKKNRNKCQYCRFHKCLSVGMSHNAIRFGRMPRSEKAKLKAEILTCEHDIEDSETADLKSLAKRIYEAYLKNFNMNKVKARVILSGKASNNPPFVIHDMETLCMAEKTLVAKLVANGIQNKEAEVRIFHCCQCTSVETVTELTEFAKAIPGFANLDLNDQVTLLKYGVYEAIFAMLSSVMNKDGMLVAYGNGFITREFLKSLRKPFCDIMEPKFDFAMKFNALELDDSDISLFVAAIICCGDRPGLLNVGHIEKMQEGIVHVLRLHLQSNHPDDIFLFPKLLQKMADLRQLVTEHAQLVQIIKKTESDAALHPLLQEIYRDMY
# Sequence of Thyroid hormone receptor beta (Homo sapiens) (P10828 whole entry, looked up): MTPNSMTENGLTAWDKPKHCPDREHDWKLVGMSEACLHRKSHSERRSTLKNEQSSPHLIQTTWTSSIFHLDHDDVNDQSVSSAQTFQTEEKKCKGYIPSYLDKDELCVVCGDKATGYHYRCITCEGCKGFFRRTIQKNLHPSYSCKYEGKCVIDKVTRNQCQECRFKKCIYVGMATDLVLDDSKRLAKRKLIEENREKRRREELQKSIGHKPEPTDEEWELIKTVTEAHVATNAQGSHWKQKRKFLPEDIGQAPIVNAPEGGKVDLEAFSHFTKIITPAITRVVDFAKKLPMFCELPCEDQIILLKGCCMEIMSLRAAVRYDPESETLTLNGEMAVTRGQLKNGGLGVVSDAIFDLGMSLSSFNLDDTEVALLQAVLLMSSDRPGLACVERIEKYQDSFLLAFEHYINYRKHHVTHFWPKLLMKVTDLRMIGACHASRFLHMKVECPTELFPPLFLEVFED
# Sequence of Vitamin D3 receptor (Homo sapiens) (P11473 whole entry, looked up): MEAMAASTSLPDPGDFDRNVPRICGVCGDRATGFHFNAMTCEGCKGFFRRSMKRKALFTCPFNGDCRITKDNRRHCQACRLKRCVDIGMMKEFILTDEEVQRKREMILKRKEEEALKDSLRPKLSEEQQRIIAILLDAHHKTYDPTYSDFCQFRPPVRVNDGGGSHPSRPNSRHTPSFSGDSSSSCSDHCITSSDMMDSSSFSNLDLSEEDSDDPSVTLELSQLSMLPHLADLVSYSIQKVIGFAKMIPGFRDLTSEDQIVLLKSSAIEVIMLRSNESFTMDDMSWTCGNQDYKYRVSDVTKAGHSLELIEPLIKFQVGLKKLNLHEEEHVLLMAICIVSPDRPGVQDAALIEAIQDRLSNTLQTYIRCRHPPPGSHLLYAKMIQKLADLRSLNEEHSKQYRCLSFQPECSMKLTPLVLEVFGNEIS
# Sequence of Nuclear receptor subfamily 1 group I member 2 (Rattus norvegicus) (Q9R1A7 whole entry, looked up): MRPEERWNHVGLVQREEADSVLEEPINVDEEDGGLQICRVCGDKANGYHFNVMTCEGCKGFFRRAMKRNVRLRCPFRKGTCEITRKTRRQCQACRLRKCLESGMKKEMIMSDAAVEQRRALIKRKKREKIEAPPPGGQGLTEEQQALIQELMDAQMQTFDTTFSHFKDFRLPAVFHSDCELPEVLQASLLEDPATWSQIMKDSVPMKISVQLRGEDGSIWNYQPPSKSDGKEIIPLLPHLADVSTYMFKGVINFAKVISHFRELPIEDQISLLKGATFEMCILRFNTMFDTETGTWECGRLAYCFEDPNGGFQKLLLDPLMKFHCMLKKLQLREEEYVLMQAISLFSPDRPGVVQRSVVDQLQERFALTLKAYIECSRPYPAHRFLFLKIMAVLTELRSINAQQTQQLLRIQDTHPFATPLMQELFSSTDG
smiles,measurement,setting,value
O=C(O)c1cc(O)c2ccccc2c1O,activation,[1],-13.3%
same,Potency,[2],44.7 µM (active)
same,Potency,[3],inactive
same,Potency,[4],7.7 µM (active)
same,activation,[5],-4.76%
same,Potency,[6],14.1 µM (active)
same,max response,[7],-7.87%
same,Potency,[8],39.8 µM (active)
same,max response,[9],5.84%
Cc1cc(Cc2cc(C)cc(C(C)(C)C)c2O)c(O)c(C(C)(C)C)c1,activation,[1],20.3%
same,Potency,[4],48.6 µM (active)
same,activation,[6],-12.4%
same,Potency,[10],inactive
same,Potency,[11],39.8 µM (active)
same,Potency,[12],50.1 µM (active)
same,Potency,[8],44.7 µM (active)
CCCCCCC(C)OC(=O)COc1nc(F)c(Cl)c(N)c1Cl (configuration not stated),outcome,[13],inactive
same,activation,[5],-6.58%
same,max response,[7],25.7%
same,Potency,[10],inactive
same,max response,[11],17%
same,max response,[12],-29.6%

# Source: PubChem BioAssay (NCATS)
